The supplement of paper PMC7156485
“And” between values parts separate entries of the source, which are not always exact repeats. Identical values can stand only once. ± gives the standard deviation of the averaged measurements.

Experiments:
Settings in all cases: concentration: 10 µM; 24 h
HCC1569 [1] = experiment: cell number relative to DMSO (% of DMSO); higher = more cells (less growth inhibition / toxicity)
Summary of the method: (§1)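 After 24 h at 37 °C with compounds at 10 µM, in triplicate, HCC1569 and TDF cells were fixed with 3.7% formaldehyde. Immunostaining used a rabbit anti-H1.0 antibody and an AlexaFluor 647 secondary, with DAPI, and six fields per well were imaged at ×10. H1.0 nuclear intensity or cell number is presented as percent of the plate control, from the median of replicates, with HCC1569 values smoothed for positional effects.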

TDF [2] = experiment: as above
Summary of the method: as §1

TDF [3] = experiment: H1.0 immunofluorescence intensity relative to DMSO (% of DMSO); higher = stronger H1.0 induction, active = 120 or more
Summary of the method: as §1

HCC1569 [4] = experiment: H1.0 immunofluorescence intensity relative to DMSO (% of DMSO); higher = stronger H1.0 induction, active = 140 or more
Summary of the method: as §1
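Throughout, for H1.0 immunofluorescence intensity relative to DMSO: TDF is a line of transformed human dermal fibroblasts of mesenchymal origin.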
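Throughout, for cell number relative to DMSO: TDF denotes transformed human dermal fibroblasts of mesenchymal origin.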

Row | Structure (SMILES) | cell number (HCC1569 [1]) | cell number (TDF [2]) | H1.0 immunofluorescence intensity (TDF [3]) | H1.0 immunofluorescence intensity (HCC1569 [4])
1 | NC(=O)c1ccc(-c2nc(-c3ccc4c(c3)OCO4)c(-c3ccccn3)[nH]2)cc1 | 95.7 | 106 | 95.9 (inactive) | 136 (inactive)
2 | COc1ccc(-c2coc3cc(O)cc(O)c3c2=O)cc1 [Biochanin A] | 106 | 97.4 | 93.9 (inactive) | 90.6 (inactive)
3 | COCC(=O)OC1(CCN(C)CCCc2nc3ccccc3[nH]2)CCc2cc(F)ccc2C1C(C)C.Cl.Cl (stereo not given) [Mibefradil dihydrochloride] | 84.2 | 90.1 | 111 (inactive) | 124 (inactive)
4 | COc1cc2c(cc1OC)C1C(C)c3ccc(OC)c(OC)c3CN1CC2 (stereo not given) [Corydaline] | 96.9 | 106 | 94.4 (inactive) | 84.2 (inactive)
5 | NC(N)=NCCCCN=C(N)N.O=S(=O)(O)O [Arcaine sulfate] | 104 | 107 | 89 (inactive) | 92.3 (inactive)
6 | CCOC(=O)c1c(C)[nH]c(C=C2C(=O)Nc3ccccc32)c1C [VEGF Receptor 2 Kinase Inhibitor I] | 100 | 97.1 | 94.2 (inactive) | 103 (inactive)
7 | CCOC(=O)CN1C(=O)c2ccc3c4c(ccc(c24)C1=O)C(=O)N(CC(=O)OCC)C3=O | 104 | 105 | 89.7 (inactive) | 100 (inactive)
8 | CCOC(=O)C1=C(C)NC(C)=C(C(=O)OCC)C1c1ccccc1C=CC(=O)OC(C)(C)C [Lacidipine] | 93.2 | 93.4 | 98.1 (inactive) | 125 (inactive)
9 | COc1c2occc2c(OC)c2c(=O)cc(C)oc12 [Khellin] | 101 | 76.6 | 111 (inactive) | 100 (inactive)
10 | CN1CCCC1c1cccnc1.O=C(O)C(O)C(O)C(=O)O.O=C(O)C(O)C(O)C(=O)O (single isomer, unassigned; (-)) [(-)-Nicotine hydrogen tartrate salt] | 102 | 103 | 90 (inactive) | 99.2 (inactive)
11 | CC(CN(C)C)CN1c2ccccc2CCc2ccccc21.O=C(O)C=CC(=O)O (stereo not given) [Trimipramine maleate] | 106 | 106 | 102 (inactive) | 109 (inactive)
12 | CON=C(C(=O)NC1C(=O)N2C(C(=O)O)=C(COC(C)=O)CSC12)c1csc(N)n1 (stereo not given) [Cefotaxime Acid] | 107 | 99.1 | 96.3 (inactive) | 103 (inactive)
13 | CCCCCCCCCCCC1=C(O)C(=O)C=C(O)C1=O [Embelin] | 98.8 | 97.1 | 97.6 (inactive) | 87.3 (inactive)
14 | CCOc1ccccc1OCCNC(C)Cc1ccc(OC)c(S(N)(=O)=O)c1 (stereo not given) [Tamsulosin] | 98.8 | 96.7 | 97.8 (inactive) | 95.4 (inactive)
15 | CC1CS(=O)(=O)CCN1/N=C/c1ccc([N+](=O)[O-])o1 (stereo not given) | 96.4 | 102 | 98.5 (inactive) | 95.5 (inactive)
16 | NC(CCC(=O)NC(CSN=O)C(=O)NCC(=O)O)C(=O)O (stereo not given) [S-Nitrosoglutathione] | 104 | 102 | 88.7 (inactive) | 90.2 (inactive)
17 | CCN1CCCC1CNC(=O)c1cc(S(N)(=O)=O)ccc1OC (single isomer, unassigned; (-)) [(-)-Sulpiride] | 99.4 | 101 | 90.9 (inactive) | 98.5 (inactive)
18 | Ic1cccc(CSc2nnc(-c3ccncc3)o2)c1 [GSK-3b Inhibitor II] | 93.5 | 106 | 102 (inactive) | 117 (inactive)
19 | COc1ccc(C2CC(c3ccccc3)=NN2c2ccc(S(N)(=O)=O)cc2)cc1 (stereo not given) | 95.8 | 97.9 | 91.3 (inactive) | 114 (inactive)
20 | Cl.NC(=NCc1ccccc1)NC(=O)c1nc(Cl)c(N)nc1N [Benzamil hydrochloride] | 94.7 | 105 | 92.3 (inactive) | 105 (inactive)
21 | CC(=O)SCC[N+](C)(C)C.[Cl-] [Acetylthiocholine chloride] | 102 | 111 | 89.2 (inactive) | 92.5 (inactive)
22 | O=C(c1ccc2c(c1)OCCO2)N1CCCCC1 | 105 | 92.2 | 96.7 (inactive) | 107 (inactive)
23 | COc1cc2ccccc2cc1C(=O)OC(C)C(=O)NCc1ccc(F)cc1 (stereo not given) [IP3K Inhibitor] | 102 | 107 | 98.7 (inactive) | 115 (inactive)
24 | C=C(CC)C(=O)c1ccc(OCC(=O)O)c(Cl)c1Cl [Ethacrynic Acid] | 100 | 101 | 95.9 (inactive) | 100 (inactive)
25 | Cc1ccc(C(=O)COC(=O)c2cccc(NC(=O)c3ccc([N+](=O)[O-])cc3[N+](=O)[O-])c2)cc1 | 76.5 | 67.7 | 110 (inactive) | 152 (active)

Row | Structure (SMILES) | cell number (HCC1569 [1]) | cell number (TDF [2]) | H1.0 immunofluorescence intensity (TDF [3]) | H1.0 immunofluorescence intensity (HCC1569 [4])
26 | Nc1ncnc2c1nc(Sc1ccc(Cl)cc1)n2C1OC2COP(=O)([O-])OC2C1O.[Na+] (stereo not given) [8-(4-Chlorophenylthio)-cAMP sodium] | 104 | 106 | 93.1 (inactive) | 85.1 (inactive)
27 | Cc1scc2c1N(C(=O)CN1CCN(C)CC1)c1ccccc1NC2=O.Cl.Cl [Telenzepine dihydrochloride] | 107 | 94 | 99.8 (inactive) | 104 (inactive)
28 | O=C1NC(=O)C(=Cc2cccc(C(F)(F)F)c2)S1 [PIM1/2 Kinase Inhibitor V] | 102 | 103 | 102 (inactive) | 108 (inactive)
29 | CCOC(=O)C1OC1C(=O)NC(CC(C)C)C(=O)NCCC(C)C (stereo not given) | 100 | 93.4 | 101 (inactive) | 97.9 (inactive)
30 | COc1ccc(Nc2nc(N)nc(CN3CCCCC3)n2)cc1 | 102 | 90.5 | 96.9 (inactive) | 94.5 (inactive)
31 | c1cc(-c2sc(-c3ccncc3)c(-c3ccncc3)c2-c2ccncc2)ccn1 [4-[3,4,5-tri(4-pyridinyl)-2-thienyl]pyridine] | 98.5 | 95.1 | 98 (inactive) | 98.9 (inactive)
32 | CC(=O)OC(C)C[N+](C)(C)C.[Cl-] (stereo not drawn) [Acetyl-beta-methylcholine chloride] | 110 | 94.7 | 96.2 (inactive) | 88.4 (inactive)
33 | COc1ccc(C=C2c3ccccc3C(=O)c3ccccc32)cc1O [10-(3-hydroxy-4-methoxybenzylidene)-9(10H)-anthracenone] | 62.7 | 10.4 | 189 (active) | 207 (active)
34 | O=C(O)C1CCCNC1 (racemic) | 109 | 103 | 97 (inactive) | 92.1 (inactive)
35 | CC(=O)OCC[N+](C)(C)C [Acetylcholine] | 106 | 103 | 100 (inactive) | 100 (inactive)
36 | Br.CN1C2CCC1CC(OC(=O)C(O)c1ccccc1)C2 (stereo not given) | 102 | 97.5 | 97.2 (inactive) | 94.6 (inactive)
37 | CCCCCC(O)C=CC1C(O)CC(O)C1CC=CCCCC(=O)O (stereo not drawn) [8-Epi-prostaglandin F2a] | 102 | 110 | 96.2 (inactive) | 100 (inactive)
38 | O=C(c1cc(O)c(O)c([N+](=O)[O-])c1)c1ccccc1F | 106 | 106 | 95.7 (inactive) | 99.2 (inactive)
39 | NS(=O)(=O)c1cc(C(=O)O)c(NCc2ccco2)cc1Cl [Furosemide] | 101 ± 1.2 | 110 ± 1.9 | 91 (inactive) | 100 (inactive)
40 | Cn1c(=O)c2c(ncn2CC2OCCO2)n(C)c1=O [Doxofylline] | 103 | 106 | 105 (inactive) | 104 (inactive)
41 | COc1cc2nccc(Oc3ccc(NC(=O)Nc4cc(C)on4)c(Cl)c3)c2cc1OC [Tivozanib] | 79.2 | 101 | 99 (inactive) | 116 (inactive)
42 | CN(C)c1ccc(C2Nc3ccc4ccccc4c3C3=C2C(=O)CC(C)(C)C3)cc1Br (stereo not given) | 91.7 | 79.3 | 113 (inactive) | 130 (inactive)
43 | CC(C)OC(=O)CCCC=CCC1C(O)CC(O)C1CCC(O)CCc1ccccc1 (stereo not given) [Latanoprost] | 103 | 108 | 86.7 (inactive) | 105 (inactive)
44 | Brc1ccc(C2CN3CCSC3=N2)cc1.O=C(O)C(=O)O (stereo not drawn) [S(-)-p-Bromotetramisole oxalate] | 107 | 107 | 99.6 (inactive) | 94.6 (inactive)
45 | CCOP(=O)(OCC)C(=Cc1cc(C(C)(C)C)c(O)c(C(C)(C)C)c1)P(=O)(OCC)OCC | 90.7 | 101 | 93.9 (inactive) | 124 (inactive)
46 | O=C(O)C(=S)Cc1ccc(I)cc1 [(2Z)-3-(4-iodophenyl)-2-sulfanyl-2-propenoic acid] | 106 | 104 | 95.6 (inactive) | 94.8 (inactive)
47 | Cn1cc(C2=C(c3ccc(Cl)cc3Cl)C(=O)NC2=O)c2ccccc21 | 86.2 and 92.3 | 100 and 111 | 104 (inactive) and 105 (inactive) | 158 (active) and 136 (inactive)
48 | COc1cc(OC)cc(-c2cc3cnc(N)nc3nc2NC(=O)NC(C)(C)C)c1 | 84.2 | 90.4 | 101 (inactive) | 139 (inactive)
49 | Cl.O=C(O)C1=CCNCC1 [Isoguvacine hydrochloride] | 106 | 108 | 106 (inactive) | 98.2 (inactive)
50 | CCCCCCN(CCCCCC)C(=O)Cc1c(-c2ccc(F)cc2)[nH]c2ccccc12 [N,N-Dihexyl-2-(4-fluorophenyl)indole-3-acetamide] | 95.6 | 102 | 93.3 (inactive) | 94.3 (inactive)
